Measured values published in PubChem BioAssay (NCATS).
Results filed as inconclusive are left out. The source made the active and inactive calls. Unless noted, the call rests on the fitted dose curve; in most records, active means well fitted curve in either direction with a large enough effect (not every such curve was filed as active); inconclusive means small, poorly fitted or top-dose-only effect, or another doubt; inactive means flat fitted curve, though single readings scatter.

Columns and labels:
[1] = target: Lysosomal acid glucosylceramidase (Homo sapiens) (UniProt P04062); experiment: Glucocerebrosidase-p2 (AID 348; in the data active means potency below about 10 µM; further: potency means the concentration at half of the fitted maximal effect); settings: purified GBA, blue fluorogenic substrate, 40 min
Chain of Lysosomal acid glucosylceramidase (Homo sapiens) (P04062 whole entry, looked up): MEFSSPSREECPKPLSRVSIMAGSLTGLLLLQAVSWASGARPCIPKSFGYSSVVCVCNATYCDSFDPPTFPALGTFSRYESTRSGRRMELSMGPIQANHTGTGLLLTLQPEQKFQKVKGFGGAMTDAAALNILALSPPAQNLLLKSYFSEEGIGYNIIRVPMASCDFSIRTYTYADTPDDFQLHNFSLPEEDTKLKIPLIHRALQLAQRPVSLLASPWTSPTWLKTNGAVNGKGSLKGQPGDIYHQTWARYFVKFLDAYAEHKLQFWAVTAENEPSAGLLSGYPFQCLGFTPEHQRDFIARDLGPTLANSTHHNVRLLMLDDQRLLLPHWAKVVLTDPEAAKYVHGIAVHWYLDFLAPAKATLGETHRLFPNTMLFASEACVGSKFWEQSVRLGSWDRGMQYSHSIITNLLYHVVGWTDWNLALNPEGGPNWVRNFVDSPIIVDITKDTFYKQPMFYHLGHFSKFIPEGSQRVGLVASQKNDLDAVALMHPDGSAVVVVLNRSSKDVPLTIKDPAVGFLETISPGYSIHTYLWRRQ
Procedure, shortened: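 Normal human glucocerebrosidase (0.2 nM) with blue fluorogenic substrate (80 uM final) in citrate/phosphate pH 5.9 with 10mM sodium taurocholate, 0.01% tween-20; 40 min RT, NaOH/glycine stop; fluorescence Ex 365/Em 440; AC50 from a titration from 0.6 nM upwards.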

[2] = AP1 Signaling Pathway (AID 357); settings: ME-180 AP-1-bla reporter, EGF-induced, beta-lactamase ratio, 5 h; at 7.69 µM (top of the series) unless noted;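 further: ME-180 reporter cells stimulated with EGF at its EC50 level; on the % scale 0 is the no-effect control and ±100 the full control effect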
Procedure, shortened: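 In this screen, ME-180 cells in Opti-MEM with 0.5% dialyzed FBS received EC50 EGF and compound titrations for 5 h. AP-1 reporter beta-lactamase was detected via CCF4 ratio, giving AC50 for positive and negative modulators.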

[3] = target: Cytochrome P450 1A2 (Homo sapiens) (UniProt P05177); experiment: p450-cyp1a2 (AID 410; calls by dose curve;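 further: -100% = full effect of reference inhibitor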)
Chain of Cytochrome P450 1A2 (Homo sapiens) (P05177 whole entry, looked up): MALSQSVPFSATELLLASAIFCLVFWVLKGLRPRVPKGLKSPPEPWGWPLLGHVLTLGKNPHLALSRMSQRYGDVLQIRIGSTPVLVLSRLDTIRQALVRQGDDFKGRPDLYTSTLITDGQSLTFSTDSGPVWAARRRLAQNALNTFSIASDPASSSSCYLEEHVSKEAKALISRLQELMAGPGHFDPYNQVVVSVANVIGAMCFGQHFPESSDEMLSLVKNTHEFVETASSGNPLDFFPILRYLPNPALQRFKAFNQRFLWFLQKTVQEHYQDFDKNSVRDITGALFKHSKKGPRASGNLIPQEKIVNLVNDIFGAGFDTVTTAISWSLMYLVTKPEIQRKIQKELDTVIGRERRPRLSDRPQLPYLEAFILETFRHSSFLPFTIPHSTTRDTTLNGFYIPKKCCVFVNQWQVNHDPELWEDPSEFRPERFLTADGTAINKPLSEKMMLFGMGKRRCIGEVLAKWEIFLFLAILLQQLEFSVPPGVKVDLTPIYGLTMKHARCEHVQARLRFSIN
Procedure, shortened: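 O-Demethylation of luciferin 6' methyl ether by human CYP1A2 is monitored as luciferase luminescence. Substrate sits at Km (100uM); enzyme is 20nM. Values are scaled to 57 uM furafylline as maximal inhibition.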

[4] = NFAT Signaling Pathway (AID 444); settings: Jurkat NFAT-bla M1, carbachol, beta-lactamase ratio, 5 h; at 7.69 µM (top of the series) unless noted;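 further: carbachol stimulus at about its EC50 of 1 µM final; on the % scale 0 is the no-effect control and ±100 the full control effect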
Procedure, shortened: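 Jurkat cells carrying an NFAT-driven β-lactamase reporter and co-transfected muscarinic M1 receptor were treated with compound plus carbachol (1 uM final, an EC50 level) for 5 h at 37 °C. CCF4 loading followed for 1 h at RT; 460/530 nm ratio gave %activity.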

[5] = Stat Signaling Pathway (AID 446); settings: ME-180 (cervical carcinoma) SIE beta-lactamase reporter, IL-6 stimulated, 5 h; at 7.69 µM (top of the series) unless noted;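 further: ME-180 cervical cancer cells given 40 pM IL-6 alongside compound; SIE-controlled beta-lactamase reporter measured as 460/530 nm FRET emission ratio; on the % scale 0 is the no-effect control and ±100 the full control effect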
Procedure, shortened: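 Normalization used AC90 stimulation (300 pM IL-6) and AC90 inhibition (125 nM pan-JAK inhibitor at 40 pM IL-6). The underlying signal is SIE-driven beta-lactamase in ME-180 cells after 5 h IL-6 exposure with compound.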

[6] = target: Glucocorticoid receptor (Homo sapiens) (UniProt P04150); experiment: GR-GFP Redistribution (AID 450;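 active means compounds whose dose series gives a full or clear partial fitted curve of increased nuclear translocation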; further: potency means the concentration at half of the fitted maximal effect); settings: U2OS GR-GFP nuclear translocation, laser cytometry, 2 h
Chain of Glucocorticoid receptor (Homo sapiens) (P04150 whole entry, looked up, the tested form may be a part): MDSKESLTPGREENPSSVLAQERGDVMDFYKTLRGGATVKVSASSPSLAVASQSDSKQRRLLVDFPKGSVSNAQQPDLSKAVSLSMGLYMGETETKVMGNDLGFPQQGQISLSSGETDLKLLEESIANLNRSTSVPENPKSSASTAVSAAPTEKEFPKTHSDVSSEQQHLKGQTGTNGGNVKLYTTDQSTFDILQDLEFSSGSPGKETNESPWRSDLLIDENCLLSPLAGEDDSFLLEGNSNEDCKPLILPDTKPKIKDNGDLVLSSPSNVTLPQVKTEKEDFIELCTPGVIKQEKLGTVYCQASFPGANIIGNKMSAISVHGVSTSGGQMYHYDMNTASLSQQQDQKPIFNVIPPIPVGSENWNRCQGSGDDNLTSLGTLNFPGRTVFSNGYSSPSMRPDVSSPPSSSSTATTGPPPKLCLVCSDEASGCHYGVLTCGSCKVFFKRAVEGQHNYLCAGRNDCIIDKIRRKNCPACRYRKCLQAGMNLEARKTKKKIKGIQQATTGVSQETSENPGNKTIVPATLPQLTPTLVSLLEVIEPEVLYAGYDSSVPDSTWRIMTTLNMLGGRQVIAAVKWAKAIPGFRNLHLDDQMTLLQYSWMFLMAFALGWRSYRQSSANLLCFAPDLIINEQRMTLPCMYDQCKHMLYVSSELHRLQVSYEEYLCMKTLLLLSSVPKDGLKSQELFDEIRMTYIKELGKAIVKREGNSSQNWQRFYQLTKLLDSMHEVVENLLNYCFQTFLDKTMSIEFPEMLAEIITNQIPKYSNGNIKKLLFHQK

[7] = target: Glucocorticoid receptor (Homo sapiens) (UniProt P04150); experiment: GR-EFC Redistribution (AID 451; calls by dose curve; further: potency means the concentration at half of the fitted maximal effect); settings: CHO-K1 GR-EFC translocation, beta-gal luminescence, 2 h
Procedure, shortened: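 CHO-K1 cells stably expressing nuclear-localized β-gal enzyme acceptor and GR fused C-terminally to the enzyme donor fragment; ligand-driven nuclear translocation restores β-gal by complementation. Compounds titrated up to 46 uM final, 2 h at 37 °C; luminescence read.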

[8] = target: Mitogen-activated protein kinase 10 (Mus musculus) (UniProt Q61831); experiment: JNK3 AlphaScreen Assay (AID 530);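 further: kinase came from lysate of stimulated human HepG2 cells; signal reports phosphorylation of biotinylated GST-cJun 1-79 at Ser73 with 10 µM ATP; on the % scale 0 is the no-effect control and ±100 the full control effect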
Procedure, shortened: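 Phosphorylation of biotinylated GST-cJun(1-79) at Ser73 is measured by AlphaScreen proximity luminescence. Enzyme is JNK3 in HepG2 lysates activated with interleukin-1beta and tumor necrosis factor alpha; ATP is 10 uM final.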

O=C(O)[C@@H]1CS[C@@]2(CCCN(Cc3ccccc3)C2)N1
inactive: Potency [1] > 11.4 µM | activity change, negative = inhibition [2] 8.03% | activity change, negative = inhibition [3] -12% [at 2.29 µM] | activity change, negative = inhibition [4] 18.2% | activity, negative = inhibition [5] 2.47% | Potency [6] > 46 µM | Potency [7] > 9.22 µM | Potency [8]
